Screens: PubChem BioAssay, National Center for Advancing Translational Sciences (NCATS)
AMA1-RON2 inh: AMA1-RON2 (P. falciparum) interaction inhibition; AID 720542; hit rate 0.2% among 360,000; AlphaScreen AMA1-biotinylated RON2 peptide binding; Potency, µM (series often up to 58.2 µM), inactives show at the highest dose activity change, negative = inhibition, actives largely listed as inhibitors;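 also: 0% = vehicle wells and -100% = peptide control; nearly all actives have a fitted effect of over 45% in size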
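AMA1 (3D7) with his tag at 25 nM final met compounds first, then biotinylated RON2 peptide at 25 nM; detection used donor plus acceptor beads, 10 µg/mL apiece, read by AlphaScreen after 30 min at room temperature.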
Sm TGR inh: inhibitors of Schistosoma mansoni thioredoxin glutathione reductase; purified TGR, DTNB reduction, TNB absorbance 405 nm; Potency, µM (doses to about 114 µM), for inactives: at the highest dose activity change, negative = inhibition, usual class: inhibitors; hit rate 3% among 360,000; AID 485364; also: nearly all actives have a fitted effect of over 60% in size
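Kinetic colorimetric format: TGR-catalysed, NADPH-driven DTNB reduction monitored via TNB absorbance. Enzyme dispensed at 20 nM; compound exposure 15 min at room temperature before reaction start.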
AmpC inh no detg: blocks E. coli AmpC beta-lactamase in detergent-free assay; P00811; AmpC nitrocefin hydrolysis, absorbance 480 nm, 0.0001% Triton; hit rate 0.52% among 330,000; Potency, µM (highest dose often 57.1 µM), inactives show top-dose activity change, negative = inhibition, usual class: inhibitors;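 also: plate controls were no compound for no effect and no enzyme for full effect; nearly all actives have a fitted effect of over 20% in size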
Target sequence (P00811 whole entry, looked up): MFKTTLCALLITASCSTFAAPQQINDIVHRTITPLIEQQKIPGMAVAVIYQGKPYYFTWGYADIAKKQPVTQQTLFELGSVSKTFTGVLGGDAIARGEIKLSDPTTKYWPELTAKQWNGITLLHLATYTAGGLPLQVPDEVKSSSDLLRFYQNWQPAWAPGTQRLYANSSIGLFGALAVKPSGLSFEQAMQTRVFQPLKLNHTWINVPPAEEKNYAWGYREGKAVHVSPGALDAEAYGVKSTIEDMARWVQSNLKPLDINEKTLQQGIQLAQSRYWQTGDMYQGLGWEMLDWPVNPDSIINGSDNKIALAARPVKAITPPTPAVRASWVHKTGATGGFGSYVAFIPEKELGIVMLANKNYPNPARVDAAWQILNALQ
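AmpC (5.3 nM in the dispensed reagent) in 20 mM phosphate pH 7.0 with 0.01% (detergent screen) or 0.0001% Triton X-100 was preincubated with compounds for 15 min at room temperature. Nitrocefin was then added from an 800 uM solution, and hydrolysis was followed at 480 nm.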
FMDV inh: foot and mouth disease virus antiviral activity. hit rate 1.2% among 410,000. Potency, µM (top dose mostly 57.9 µM), without a hit: at the top dose activity change, negative = inhibition, hits mostly inhibitors. FMDV antiviral cell-based qHTS; calls by dose curve; tested in HEK293T cells; also: read-out not given here; nearly all actives have a fitted effect of over 45% in size
AmpC inh detg: inhibitors of E. coli AmpC beta-lactamase with detergent; AmpC hydrolysis of nitrocefin, absorbance 480 nm, 0.01% Triton; hit rate 0.041% among 370,000; Potency, µM (doses to about 114 µM), inactives show at the highest dose activity change, negative = inhibition, usual class: inhibitors; P00811;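 also: 0% = no-compound wells and -100% = no-enzyme wells; nearly all actives have a fitted effect of over 25% in size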
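AmpC (5.3 nM in the dispensed reagent) in 20 mM phosphate pH 7.0 with 0.01% (detergent screen) or 0.0001% Triton X-100 was preincubated with compounds for 15 min at room temperature. Nitrocefin was then added from an 800 uM solution, and hydrolysis was followed at 480 nm.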
An asterisk follows results filed as active; ? = inconclusive; · = no result shown; ! = not confirmed by another sample; [ ] = dose if it differs, or a comment. Hits are enriched below; roughly 4.1% of the tested compounds scored in any of these assays. Unless noted, calls follow the shape of the dose curve; as a rule, active = well fitted curve in the direction sought with a large enough effect; inconclusive = small, poorly fitted or top-dose-only effect, or another doubt; inactive = no such curve, though single readings can be large; an effect the other way counts as inactive or inconclusive. Unless noted, % is scaled to controls: 0 for no effect and ±100 for the full control effect; potency is read from the fitted curve at half-maximal effect.

SMILES | AMA1-RON2 inh | Sm TGR inh | AmpC inh no detg | FMDV inh | AmpC inh detg
Nc1ncc2c(n1)CC(c1ccco1)CC2=O (stereo not given) | 4% | 50µM* | -13% | -12% | -4%
CCCCNc1oc(-c2ccc(OC)cc2)nc1S(=O)(=O)c1ccccc1 | -14% | 32µM* | -5% | 1% | 0%
O=C(N/N=C/C(Cl)=C/c1ccccc1)c1ccccn1 | 88% | · | -13% | 50% | 0%
Cc1cc(C)cc(NC(=O)c2ccc3oc(=O)c(S(=O)(=O)c4ccc(F)cc4)cc3c2)c1 | · | 2% | · | 20µM* | -1%
CCCOc1ccc(/C=C/c2[nH]c(=O)[nH]c(=O)c2[N+](=O)[O-])cc1OCC | -5% | 0% | -7% | ? | -5%
Cc1ccc(NCCC(=O)c2cccc([N+](=O)[O-])c2)cc1 | ? | 0.4µM* | -21% | 29% | ?
COc1ccc(S(=O)(=O)n2nc(C)c(S(=O)(=O)N3CCCCCC3)c2C)cc1C | · | 7% | · | 9% | 0%
CN(C)c1ccc(CNC(=O)C2(C)Cc3c(-c4cccc(C(F)(F)F)c4)ccnc3O2)cc1 (stereo not given) | 25µM* | · | · | -24% | ·
CCOc1ccc(CCNC(=O)c2ccc(CS(=O)Cc3ccc(Cl)cc3)o2)cc1 (stereo not given) | 0% | 28µM*! | 128% | ? | 1%
Nc1ccc(Cc2ccc(N)c(O)c2)cc1O | -21% | 40µM* | -48% | 68% | -10%
CCOc1ccc(N2C(=O)C(Cl)=C(N3CCOCC3)C2=O)cc1 | -4% | 22µM* | -8% | -18% | -1%
CCN(c1ccccc1)S(=O)(=O)c1ccc(OC)c(NC(=O)CCc2nc3ccccc3c(=O)[nH]2)c1 | -4% | 5% | 35µM* | 0% | ?
COCC1CCN(C(=O)c2cc(COc3cccc4cnccc34)on2)CC1 | -12% | 2% | 41% | ? | -14%
Cc1ccc(S(=O)(=O)NCCc2sc3nc(-c4ccccc4)nn3c2C)cc1C | · | 5% | · | 18% | 2%
CC/C(=N\Nc1ccnc2cc(Cl)ccc12)c1ccc(O)cc1 | -27% | 50µM* | -44% | -3% | ?
Oc1ccc2ccccc2c1-c1sc(Nc2ccccc2)n[n+]1-c1ccc(F)cc1 | 62% | 0% | -47% | -7% | -11%
O=C(CCN1CCC(c2ccccc2)C1)c1ccc2c(c1)OCCO2 (stereo not given) | 6% | 0.1µM* | 14% | -16% | -1%
Cc1cc(C)c(O)c(N)c1 | · | 3.2µM* | -44% | · | -1%
COc1cc(NC(=S)NCc2cccnc2)cc(OC)c1 | -3% | ? | -31% | 44% | 7%
CC1Cc2ccccc2N1C(=O)CSc1nnc2n1C(C)(C)Cc1ccccc1-2 (stereo not given) | 14% | 0% | 9% | ? | ?
CC(=O)/C(=C/c1ccc(N(C)C)cc1)C(=O)c1ccccc1 | -13% | 1% | -18% | ? | -8%
CCCCCN1C(C(=O)c2ccccc2)=C(NC(=O)c2ccc(OC)cc2)c2ccccc2S1(=O)=O | · | 6% | · | -6% | 30%
CCc1nnc(NC(=O)CSc2nnc3ncccn23)s1 | 16% | -18% | 0.32µM* | -5% | 4%
Cc1ccc(SC[C@H](Cc2ccccc2)N2CCN(C)CCC2=O)cc1 | -9% | 40µM* | 150% | -10% | 6%
CCn1nc2cc(C(=O)NCc3cc(C(F)(F)F)cc(C(F)(F)F)c3)ccc2c1OC | -6% | 1% | 55% | -21% | 0%
COc1cc(OC)cc(C(=O)Nc2cc3c(cc2N2CCOCC2)n(C)c(=O)n3C)c1 | · | 0% | · | -29% | 11%
CN1CCCN(C(=O)CC2(CC(=O)O)CCCC2)CC1 | 2% | 4% | -40% | 3% | 28µM*
Nc1c(N2CCOCC2)cc(Cl)c2nonc12 | -8% | 9% | -9% | -17% | -18%
COc1cccc(C(=O)CN2CCN(S(=O)(=O)c3ccc(Cl)cc3)CC2)c1 | · | 22µM* | · | -12% | 8%
CCCCn1c(N)c(N(CC(C)C)C(=O)CN2C(=O)NC3(CC(C)CC(C)(C)C3)C2=O)c(=O)[nH]c1=O (stereo not given) | -10% | -7% | 35µM* | -18% | -10%
